FLuc inh-1: blocks purified firefly luciferase enzyme activity; purified P. pyralis luciferase, luminescence, biochemical; P08659; AID 1347043; actives 2.5% (n = 76,000); Potency, µM (doses to about 115 µM), hits mostly inhibitors; also: nearly all actives have a fitted effect of over 65% in size
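Purified 10nM P. pyralis luciferase with 10uM D-luciferin and 10uM ATP in 50mM Tris acetate pH 7.5, 10mM Mg acetate, 0.01% Tween-20, 0.05% BSA. qHTS titration; luminescence read by CCD imager.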
hNpr1 antagonist: blocks ANP-stimulated signaling of human Npr1 receptor. HEK293 hNpr1 GloSensor cGMP, ANP-stimulated luminescence. Potency, µM (highest dose often 46.3 µM), hits mostly inhibitors. actives 1.6% (n = 76,000). AID 1347048; calls by dose curve; also: nearly all actives have a fitted effect of over 60% in size
Target sequence (P16066 whole entry, looked up): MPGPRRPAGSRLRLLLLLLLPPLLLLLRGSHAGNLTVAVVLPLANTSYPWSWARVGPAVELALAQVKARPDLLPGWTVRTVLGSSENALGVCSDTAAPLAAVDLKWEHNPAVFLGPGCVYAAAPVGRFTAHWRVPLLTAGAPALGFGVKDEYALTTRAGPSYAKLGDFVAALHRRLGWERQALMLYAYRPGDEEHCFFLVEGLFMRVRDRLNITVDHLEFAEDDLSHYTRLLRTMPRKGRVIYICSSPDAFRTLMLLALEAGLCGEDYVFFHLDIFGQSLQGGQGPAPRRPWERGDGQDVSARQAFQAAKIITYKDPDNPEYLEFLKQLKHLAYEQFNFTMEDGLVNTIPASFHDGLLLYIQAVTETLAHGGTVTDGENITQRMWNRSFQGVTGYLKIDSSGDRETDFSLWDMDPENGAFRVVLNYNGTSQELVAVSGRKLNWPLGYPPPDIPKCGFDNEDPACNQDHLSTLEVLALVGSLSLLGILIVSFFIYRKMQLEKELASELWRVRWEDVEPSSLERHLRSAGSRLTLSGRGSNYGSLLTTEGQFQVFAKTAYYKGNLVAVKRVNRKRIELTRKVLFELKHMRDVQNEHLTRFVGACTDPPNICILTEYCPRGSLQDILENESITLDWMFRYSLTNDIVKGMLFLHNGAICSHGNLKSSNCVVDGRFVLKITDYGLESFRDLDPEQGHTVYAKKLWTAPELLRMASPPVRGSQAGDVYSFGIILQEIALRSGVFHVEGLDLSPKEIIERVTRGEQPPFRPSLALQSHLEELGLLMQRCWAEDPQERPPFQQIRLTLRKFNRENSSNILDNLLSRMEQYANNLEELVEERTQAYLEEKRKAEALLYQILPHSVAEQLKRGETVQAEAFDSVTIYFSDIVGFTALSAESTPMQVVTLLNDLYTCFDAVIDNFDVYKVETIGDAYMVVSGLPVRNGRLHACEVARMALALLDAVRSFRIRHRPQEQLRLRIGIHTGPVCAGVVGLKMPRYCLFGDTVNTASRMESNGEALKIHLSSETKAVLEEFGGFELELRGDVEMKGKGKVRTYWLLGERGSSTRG
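Compound pre-incubated 30 min at room temperature on GloSensor-loaded HEK293 cells stably carrying hNpr1 and the pGS-40F cGMP biosensor. Stimulation uses hNppA at 0.1 nM final; luminescence is taken at baseline and 20 min post-agonist.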
NIH3T3 tox: NIH 3T3 cell cytotoxicity; NIH 3T3 viability, CellTiter-Glo ATP luminescence, 48-72 h; Potency, µM (series often up to 96.7 µM), most hits filed as inhibitors; actives 4.3% (n = 94,000); AID 1345082; also: nearly all actives have a fitted effect of over 55% in size
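Cytotoxicity is measured as loss of cellular ATP: NIH 3T3 cells (400/well) are exposed to compound for 48 or 72 hr at 37 °C, then CellTiter-Glo luminescence is imaged after 10 min at room temperature.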
HEK cytotox: cytotoxic compounds in HEK 293 cells; HEK 293 viability, ATP luminescence (CellTiter-Glo), 48-72 h; Potency, µM (top dose mostly 115 µM), hits mostly inhibitors; actives 6.6% (n = 94,000); also: nearly all actives have a fitted effect of over 60% in size
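Pintool-delivered compounds were incubated with HEK 293 cells (250 cells/well) at 37 degree Celsius for 48 or 72 hr. ATP-dependent luminescence (CellTiter-Glo) then reported remaining viable cells.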
FLuc SDR no ATP: stabilizes firefly luciferase without ATP; shares compounds with FLuc inh-1; AID 1963318; Potency, µM (doses to about 32.7 µM), hits mostly activators; actives 7.8% (n = 1,300); Purified FLuc-C-HiBiT, Nano-Glo HiBiT luminescence, no ATP; also: nearly all actives have a fitted effect of over 55% in size
FLuc SDR ATP: binders stabilizing firefly luciferase, plus ATP | shares compounds with FLuc inh-1 | purified FLuc-C-HiBiT + ATP, HiBiT complementation luminescence | Potency, µM (titrated, usually from 32.7 µM), hits mostly activators | actives 8.7% (n = 1,300) | AID 1963319;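 also: signal reports ligand binding via conformational change of the enzyme rather than luciferase catalysis; nearly all actives have a fitted effect of over 55% in size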
FLuc inh-2: blocks firefly luciferase enzymatic activity | purified FLuc-C-HiBiT enzyme, luciferin luminescence | Potency, µM (top dose mostly 32.7 µM), hits mostly inhibitors | shares compounds with FLuc inh-1 | actives 42% (n = 1,300); also: nearly all actives have a fitted effect of over 70% in size
Each line names hits and unclear results; the compound was inactive in the other large screens (follow-up assays come after a bar, where shown). An excerpt weighted towards active compounds, which were near 11% of everything screened. Unless noted, calls follow the shape of the dose curve; as a rule, active = well fitted curve in the direction sought with a large enough effect; inconclusive = small, poorly fitted or top-dose-only effect, or another doubt; inactive = no such curve, though single readings can be large; an effect the other way counts as inactive or inconclusive.

O=C(Cc1n[nH]c(=O)c2ccccc12)NC1CCCc2c1[nH]c1c(Cl)cccc21 (stereo not given)	NIH3T3 tox inconclusive
COc1cc(NC(=O)c2ccc(-c3ncn[nH]3)cc2)ccc1NC(=O)C(C)(C)C	FLuc inh-1 11.2µM, NIH3T3 tox inconclusive, HEK cytotox 25.1µM | FLuc SDR no ATP inactive | FLuc SDR ATP inactive | FLuc inh-2 inconclusive
Fc1ccccc1CCNc1cc(Cl)nc2ccnn12	FLuc inh-1 inconclusive, NIH3T3 tox inconclusive, HEK cytotox inconclusive
O=C(c1ccccc1C(F)(F)F)N1CCOc2c(cc(-c3nc4ccccc4s3)cc2OC2CCOC2)C1 (stereo not given)	none (no result: FLuc inh-1, hNpr1 antagonist, NIH3T3 tox, HEK cytotox) | FLuc SDR no ATP inactive | FLuc SDR ATP inactive | FLuc inh-2 inactive
CC(=O)NC1(C)CCCN(Cc2cccc(-c3cccc(F)c3)c2)C1 (stereo not given)	NIH3T3 tox inconclusive, HEK cytotox inconclusive
COc1ccc(-c2cccc(C(=O)N3CCC(NC(=O)c4ccccc4Cl)CC3)c2)nn1	HEK cytotox inconclusive (no result: FLuc inh-1, hNpr1 antagonist)
N#Cc1c(-n2ncnc2-c2cccc(Cl)c2)sc2c1CCCCC2	none (no result: FLuc inh-1, hNpr1 antagonist, NIH3T3 tox, HEK cytotox) | FLuc SDR no ATP inactive | FLuc SDR ATP inconclusive | FLuc inh-2 2µM
CC(=O)Nc1ccc(NC(=O)c2cc3c(n2C)CCN(Cc2ccccc2)C3)cc1	none
O=C(NC1CCN(c2cc(-c3ccc(F)cc3)[nH]n2)C1)c1ccccc1 (stereo not given)	NIH3T3 tox inconclusive, HEK cytotox inconclusive
CC1CCN(c2ncnc3c2cnn3-c2ccccc2)CC1	none (no result: FLuc inh-1, hNpr1 antagonist, NIH3T3 tox, HEK cytotox) | FLuc SDR no ATP inactive | FLuc SDR ATP inconclusive | FLuc inh-2 6.24µM
O=C(COc1ccccc1)Nc1nnc(S(=O)(=O)Nc2ccccc2)s1	none (no result: FLuc inh-1, hNpr1 antagonist, NIH3T3 tox, HEK cytotox) | FLuc SDR no ATP inactive | FLuc SDR ATP inactive | FLuc inh-2 inconclusive
Cc1ccc(NC(=O)C2CCN(C(=O)c3ncn4c3COC(c3ccccc3)C4)CC2)cc1C (stereo not given)	FLuc inh-1 3.98µM | FLuc SDR no ATP inactive | FLuc SDR ATP inconclusive | FLuc inh-2 inconclusive
COc1ccc(Nc2nc(-c3ccccc3F)no2)cc1OC	FLuc inh-1 2.24µM, hNpr1 antagonist inconclusive, NIH3T3 tox inconclusive, HEK cytotox inconclusive | FLuc SDR no ATP inactive | FLuc SDR ATP inconclusive | FLuc inh-2 3.51µM
CCOC(=O)C1CCCN(c2ncnc3c2cnn3-c2ccc(C)c(Cl)c2)C1 (stereo not given)	none (no result: FLuc inh-1, hNpr1 antagonist, NIH3T3 tox, HEK cytotox) | FLuc SDR no ATP inactive | FLuc SDR ATP inactive | FLuc inh-2 inactive
COc1ccccc1-c1ccc(C(=O)N2CCC(C(=O)N3CCOCC3)CC2)cc1	none (no result: FLuc inh-1, hNpr1 antagonist)
Cc1ccc(C(=O)Nc2cccc3cccnc23)cc1Cl	none (no result: FLuc inh-1, hNpr1 antagonist, NIH3T3 tox, HEK cytotox) | FLuc SDR no ATP inactive | FLuc SDR ATP inactive | FLuc inh-2 inactive
CC(C)NC[C@H]1Cn2c(-c3cccc(Cl)c3)cnc2CO1	none
O=C(NC1CCCN(c2cc(-c3ccc(F)cc3)[nH]n2)C1)c1ccc2ncccc2c1 (stereo not given)	FLuc inh-1 4.5µM, NIH3T3 tox inconclusive, HEK cytotox inconclusive | FLuc SDR no ATP inactive | FLuc SDR ATP inactive | FLuc inh-2 8.8µM
COc1cccc(CNC(=O)Nc2cccc(-c3ccc(N4CCOCC4)nn3)c2)c1	FLuc inh-1 1.1µM, hNpr1 antagonist inconclusive, NIH3T3 tox inconclusive, HEK cytotox inconclusive | FLuc SDR no ATP inconclusive | FLuc SDR ATP inconclusive | FLuc inh-2 2.8µM
COc1ccc(Cn2c(C3CCN(C(=O)c4ccc(C)c(F)c4)CC3)n[nH]c2=O)cc1	none
O=C(NCCc1ccc(F)cc1)c1cc(-c2cccc(C(F)(F)F)c2)c2nncn2n1	HEK cytotox inconclusive (no result: FLuc inh-1, hNpr1 antagonist)
COc1ccc(-c2cc(-c3cccc(NC(C)=O)c3)cn3cncc23)cc1	FLuc inh-1 inconclusive, NIH3T3 tox inconclusive, HEK cytotox inconclusive
COc1ccc(CNC(=O)C2CN(C3CCCC3)C(=O)N2)cc1 (stereo not given)	none (no result: FLuc inh-1, hNpr1 antagonist)
COc1ccc(OC)c(-c2nc3ccc(OC)cc3s2)c1	none (no result: FLuc inh-1, hNpr1 antagonist, NIH3T3 tox, HEK cytotox) | FLuc SDR no ATP inactive | FLuc SDR ATP inactive | FLuc inh-2 inconclusive
O=C(NCCc1ccccc1Cl)c1ccc2c(c1)nc1n2CCOC1	none (no result: FLuc inh-1, hNpr1 antagonist, NIH3T3 tox, HEK cytotox) | FLuc SDR no ATP inconclusive | FLuc SDR ATP inconclusive | FLuc inh-2 7µM
O=C(NCc1ccccc1F)C1CCN(C(=O)c2ncn3c2COC(c2ccccc2)C3)CC1 (stereo not given)	FLuc inh-1 10µM | FLuc SDR no ATP inactive | FLuc SDR ATP inconclusive | FLuc inh-2 3.5µM
O=C1c2cnc(-c3ccsc3)nc2OCCN1c1ccccc1	FLuc inh-1 7.1µM, NIH3T3 tox inconclusive, HEK cytotox inconclusive | FLuc SDR no ATP inconclusive | FLuc SDR ATP inconclusive | FLuc inh-2 inconclusive
COc1cccc(-c2cc3c(=O)n(CCNC(=O)c4ccccc4Cl)ccn3n2)c1	FLuc inh-1 13µM, HEK cytotox inconclusive | FLuc SDR no ATP inactive | FLuc SDR ATP inactive | FLuc inh-2 inconclusive
CN(Cc1ccc(-c2ccccc2)cc1)C(=O)Nc1ccccc1	hNpr1 antagonist inconclusive, HEK cytotox inconclusive
COc1ccc(C(=O)Nc2ccc(-c3nc4ccccc4s3)c(Cl)c2)cc1Cl	none (no result: FLuc inh-1, hNpr1 antagonist, NIH3T3 tox, HEK cytotox) | FLuc SDR no ATP inactive | FLuc SDR ATP inactive | FLuc inh-2 inactive
Cc1cc(-c2cc3c(cn2)CN(Cc2cccs2)CCN3)ccn1	FLuc inh-1 6.3µM, NIH3T3 tox inconclusive, HEK cytotox 89µM | FLuc SDR no ATP inactive | FLuc SDR ATP inconclusive | FLuc inh-2 11µM
COc1ccc(NC(=O)C2CCN(C(=O)c3ncn4c3COC(c3ccccc3)C4)CC2)cc1 (stereo not given)	FLuc inh-1 8.91µM | FLuc SDR no ATP inactive | FLuc SDR ATP inconclusive | FLuc inh-2 inconclusive
O=C(Nc1cccc(Cl)c1)c1cn2cc(-c3ccc(C(F)(F)F)cc3)sc2n1	none (no result: FLuc inh-1, hNpr1 antagonist)
Cc1ccc(C(=O)NCCn2cccc2-c2nc(-c3ccc4c(c3)OCO4)no2)cn1	FLuc inh-1 13µM, NIH3T3 tox inconclusive, HEK cytotox 28µM | FLuc SDR no ATP inactive | FLuc SDR ATP inactive | FLuc inh-2 inconclusive
CN(C)S(=O)(=O)N1CC(N2CC(C(=O)N3CCCC3)CC2=O)C1 (stereo not given)	none (no result: FLuc inh-1, hNpr1 antagonist)
CC(=O)N1CCC(c2nnc3n2C(C(=O)NCc2ccc(F)cc2)CC3)CC1 (stereo not given)	none (no result: FLuc inh-1, hNpr1 antagonist)
